# From PubChem BioAssay AID1345085 (National Center for Advancing Translational Sciences (NCATS), 2018)
# Results filed as inconclusive are left out. Where a call stands in place of a potency, no number is given. The source made the active and inactive calls. Calls follow the shape of the dose curve; as a rule, active = well fitted cell-killing curve with a large enough effect; inconclusive = small, poorly fitted or top-dose-only effect, or effect the other way; inactive = no such curve, though single readings can be large or run the other way.
# System: CAOV3
# Test: Confirmatory qHTS for gynecologic anti-cancer compounds from libraries of approved drugs and bioactive compounds; also: nearly all actives have a fitted effect of over 55% in size
# Settings: gynecologic cancer cell panel viability, ATPlite luminescence, 48 h; series mostly up to 57.6 µM
# Outline: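 Cells (1,000/well) were plated, left 16 h at 37 C/5% CO2, then given compound at 11 concentrations (1:3) from 57.5 uM to 0.977 nM for 48 h. ATPlite luminescence after 15 min at room temperature gave IC50 values.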
# Potency is read from the fitted curve at half-maximal effect.
row,Compound,Potency
1,Cc1nc(Nc2ncc(C(=O)Nc3c(C)cccc3Cl)s2)cc(N2CCN(CCO)CC2)n1,24.3 µM (active)
2,Cc1ccc(C(=O)Nc2ccc(Oc3cc4cnn(C)c4cc3-c3cn[nH]c3)c(F)c2)c(=O)n1-c1ccc(F)cc1,6.85 µM (active)
3,CC(=O)Nc1cccc(-n2c(=O)n(C3CC3)c(=O)c3c(Nc4ccc(I)cc4F)n(C)c(=O)c(C)c32)c1,inactive
4,CCCCN(CCCC)CC(O)c1cc(Cl)cc2c1-c1ccc(Cl)cc1/C2=C/c1ccc(Cl)cc1 (centres undefined),inactive
5,COc1ccc2cc3[n+](cc2c1OC)CCc1cc2c(cc1-3)OCO2,inactive
6,Cc1cc(C2CCCCC2)n(O)c(=O)c1,12.5 µM (active)
7,CN(C)/N=N/c1nc[nH]c1C(N)=O,inactive
8,O=C(NOCC1CC1)c1ccc(F)c(F)c1Nc1ccc(I)cc1Cl,inactive
9,CN1C(=O)C(Cc2c[nH]c3ccccc23)NC1=S (centres undefined),inactive
10,COc1cc2c(Oc3ccc(-c4cnc(Nc5ccc(F)cc5)n(C)c4=O)cc3F)ccnc2cc1OCCCN1CCOCC1,19.3 µM (active)
11,Cc1nc(Nc2n[nH]c3c2CN(C(=O)NC(CN(C)C)c2ccccc2)C3(C)C)c2sccc2n1 (centres undefined),0.306 µM (active)
12,O=C1N(c2ccccc2)c2ccccc2C1(Cc1ccncc1)Cc1ccncc1,inactive
13,Nc1ncnc2c1ncn2[C@@H]1O[C@H](CO)C[C@H]1O,inactive
14,C[C@]12CCC(=O)C=C1[C@@H]1C[C@@H]1[C@H]1[C@@H]3[C@@H]4C[C@@H]4[C@@]4(CCC(=O)O4)[C@@]3(C)CC[C@@H]12,inactive
15,CC(C)Nc1cc(-c2c[nH]c(C(=O)N[C@H](CO)c3cccc(Cl)c3)c2)c(Cl)cn1,inactive
16,Cc1cc(Nc2cc(N3CCN(C)CC3)nc(Sc3ccc(NC(=O)C4CC4)cc3)n2)n[nH]1,inactive
17,C1CCC(C(CC2CCCCN2)C2CCCCC2)CC1 (centres undefined),24.3 µM (active)

row,Compound,Potency
1,CC(C)C[C@H](NC(=O)[C@H](CCc1ccccc1)NC(=O)CN1CCOCC1)C(=O)N[C@@H](Cc1ccccc1)C(=O)N[C@@H](CC(C)C)C(=O)[C@@]1(C)CO1,3.06 µM (active)
2,Cc1ccc(C(=O)Nc2ccc(CN3CCN(C)CC3)c(C(F)(F)F)c2)cc1C#Cc1cnc2[nH]ncc2c1,30.6 µM (active)
3,CNc1nc(Nc2ccc(C(=O)N3CCOCC3)cc2OC)ncc1Cl,inactive
4,CC(C)Oc1ccc(C(=O)NC(CNC(=O)CN(C)C)Cc2ccc(-c3cn4cccc(C(C)O)c4n3)cc2)cc1Cl (centres undefined),inactive
5,COc1cc2c(cc1-c1c(C)noc1C)ncc1[nH]c(=O)n(C(C)c3ccccn3)c12 (centres undefined),1.09 µM (active)
6,Cc1ccc(C(=O)N(CCCN)C(c2oc3cc(Cl)ccc3c(=O)c2Cc2ccccc2)C(C)C)cc1 (centres undefined),27.3 µM (active)
7,Cn1cc(-c2[nH]c3cc(NC(=O)[C@H](N)C4CCCCC4)cc4c3c2C=NNC4=O)cn1,3.85 µM (active)
8,COc1cc(F)c(F)c(Nc2ccc(I)cc2F)c1NS(=O)(=O)C1(CC(O)CO)CC1 (centres undefined),inactive
9,COc1ccc2c(c1OC)C(=O)O[C@@H]2[C@H]1c2c(cc3c(c2OC)OCO3)CCN1C,inactive
10,COc1c(C)c2c(c(O)c1C/C=C(\C)CCC(=O)OCCN1CCOCC1)C(=O)OC2,inactive
11,CNc1nccc(-c2cccnc2Oc2cc(C(=O)Nc3cccc(C(F)(F)F)c3)ccc2C)n1,24.3 µM (active)
12,CCC1=CC2CN(C1)Cc1c([nH]c3ccccc13)[C@@](C(=O)OC)(c1cc3c(cc1OC)N(C)[C@H]1[C@@](O)(C(=O)OC)[C@H](OC(C)=O)[C@]4(CC)C=CCN5CC[C@]31[C@@H]54)C2 (some centres undefined),inactive
13,COc1cc(N2CCC(N(C)C)CC2)ccc1Nc1ncc(Cl)c(Nc2ccccc2P(C)(C)=O)n1,10.9 µM (active)
14,CCCC(Nc1nc(-c2ccc(NC(=O)NCC)c(OC)c2)ncc1C)c1cccnc1 (centres undefined),inactive
15,CC[C@@]1(O)C(=O)OCc2c1cc1n(c2=O)Cc2cc3cc(O)ccc3nc2-1,0.109 µM (active)
16,CCN[C@H]1C[C@H](C)S(=O)(=O)c2sc(S(N)(=O)=O)cc21,inactive
17,OCc1ccc(-c2ccc(-c3ccc(CO)s3)o2)s1,0.668 µM (active)
